According to PubChem BioAssay AID686978 (National Center for Advancing Translational Sciences (NCATS), 2013):
The campaign covered roughly 420,000 compounds. About 64,000 (15%) were called active. Inconclusive results (about 27%) are left out. Calls come from the whole dose curve; as a rule, active = well fitted inhibition curve with a large enough effect; inconclusive = small, poorly fitted or top-dose-only effect; inactive = flat fitted curve, though single readings scatter. A selection follows.

Assay: qHTS for Inhibitors of human tyrosyl-DNA phosphodiesterase 1 (TDP1): qHTS in cells in absence of CPT; note: nearly all actives have a fitted effect of over 55% in size
Details: DT40 Tdp1-/- hTDP1 cells, no CPT, ATP luminescence, 48 h; activity change, negative = growth inhibition: at 46.2 µM (top of the series)
In short: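 A cellular qHTS used chicken DT40 cells lacking endogenous Tdp1 but carrying stably transfected human TDP1. Compounds were applied without camptothecin, and cell growth kinetics were judged by ATP-dependent luminescence after ≥48 hr.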
% is set by controls: 0 for no effect and ±100 for the full control effect; potency is the fitted concentration of half-maximal effect.

| Structure (SMILES) | activity change, negative = growth inhibition | Potency |
| --- | --- | --- |
| COc1cccc(NC(=O)C/C(C)=N/NC(=O)C2CCCCC2)c1 | -4.86% (inactive) |  |
| CCn1nc(C)c(NC(=O)/C=C/c2ccc(OC)c(COc3ccc(Br)cc3)c2)c1C |  | 20.6 µM (active) |
| O=c1cc(CN2CCN(S(=O)(=O)/C=C/c3ccccc3)CC2)c2ccc(O)cc2o1 |  | 20.6 µM (active) |
| Cc1c(/C=N/N2C(=O)C3C4C=CC(C4)C3C2=O)c2ccccc2n1C (centres undefined) | -28.9% (inactive) |  |
| COc1ccc(NC(=O)N(C)C[C@@H]2OCc3cn(nn3)CCCC(=O)N([C@H](C)CO)C[C@H]2C)c(OC)c1 | -14.2% (inactive) |  |
| Cc1ccc(CCC(=O)Nc2ncc(Cc3cc(Cl)ccc3Cl)s2)o1 |  | 0.58 µM (active) |
| CCOC(=O)c1sc(=S)n(-c2cccc(OC)c2)c1N |  | 11.2 µM (active) |
| COc1ccc(/C=N/OCC(=O)N(Cc2ccccc2)c2ccccc2C(=O)O)cc1 | -1.1% (inactive) |  |
| Cc1ccc(C)c(NC(=O)C(c2ccccc2)N2CCN(CC(=O)NC3CC3)CC2)c1 (centres undefined) | 1.95% (inactive) |  |
| Cc1ccccc1NC(=O)CN1C(=O)N/C(=C\c2cccn2-c2cccc(C(=O)O)c2)C1=O | -5.12% (inactive) |  |
| COc1ccc(C(C)(O)c2nc(-c3ccc(C)c(C)c3)cs2)cc1 (centres undefined) |  | 18.4 µM (active) |
| CO/N=C(\N)c1ccc([N+](=O)[O-])cc1 | -16.8% (inactive) |  |
| COc1cccc(NC(=O)CN(C)CC(=O)c2c(N)n(Cc3ccccc3)c(=O)n(C)c2=O)c1 | 5.98% (inactive) |  |
| COc1ccc(C(=O)Nc2ccccc2C(=O)N/N=C/c2ccc(O)c(OC)c2)cc1 |  | 20.6 µM (active) |
| O=C(O)C(c1cccs1)C1(O)CCCCC1 (centres undefined) | -1.75% (inactive) |  |
| COc1c(O)cccc1-c1nnn(CCC(=O)OCC(=O)c2ccccc2)n1 | -15.8% (inactive) |  |
| CCOC(=O)c1cnc2c(C)cc(Cl)cc2c1NCCc1ccc(OC)c(OC)c1 | -24.3% (inactive) |  |
| CCOc1ccc(C(=O)NCC(=O)N2CCCCCCC2)cc1OCC | 0.068% (inactive) |  |
| CCOc1ccccc1C(=O)Nc1ccc2c(c1)N(C)C(=O)c1ccccc1S2 |  | 3.66 µM (active) |
| CC(Oc1ccc2c(-c3ccccc3)cc(=O)oc2c1)C(=O)NC(Cc1c[nH]c2ccccc12)C(=O)O (centres undefined) | 11.4% (inactive) |  |
| O=C(CSc1nc2c(cnn2-c2ccc(F)cc2)c(=O)[nH]1)N1CCCCCC1 | -16.2% (inactive) |  |
| Cc1ccc(N(C(=O)c2sc(C)nc2C)C(C(=O)NC(C)(C)C)c2ccncc2)cc1 (centres undefined) | -7.84% (inactive) |  |

| Structure (SMILES) | activity change, negative = growth inhibition | Potency |
| --- | --- | --- |
| COc1ccc(CCC(=O)N2CCN(S(=O)(=O)c3ccc(OC)cc3)CC2)cc1 | -32.4% (inactive) |  |
| O=C(c1cc(C2CCCCN2S(=O)(=O)c2ccccc2)on1)N1CCOCC1 (centres undefined) | -2.63% (inactive) |  |
| Cc1ccc(S(=O)(=O)N(CC(=O)NCc2ccco2)c2ccccc2C)cc1 | -25.5% (inactive) |  |
| O=C1/C(=C/c2cccs2)CCc2ccccc21 | -26.7% (inactive) |  |
| Cc1ccc2c(c1)C1C[N+](C)(CC(=O)c3ccccc3)CCC1N2C(=O)c1ccccc1Cl (centres undefined) | 8.16% (inactive) |  |
| COc1cc(CN2CCCN(C)CC2)c([N+](=O)[O-])cc1OC | -12.1% (inactive) |  |
| Fc1ccc(-c2csc(-c3ccc(C4SCCS4)cc3)n2)cc1F | -28.9% (inactive) |  |
| COC(=O)c1sc(NC(=S)NC(=O)c2ccc(C)cc2)nc1C | -26.1% (inactive) |  |
| O=C(Nc1cccnc1)c1ccc(Cl)cc1[N+](=O)[O-] | 1.36% (inactive) |  |
| COc1cc(OC)c(C(=O)N2CCCC2)cc1OC | -2.13% (inactive) |  |
| CCn1c(CNC(=O)C23CC4CC(CC(C4)C2)C3)nnc1SCC(=O)Nc1ccc(OC)cc1 | -26.1% (inactive) |  |
| CC(=O)Nc1cccc(NC(=O)CSc2nccn2Cc2ccc(F)cc2)c1 | 10.9% (inactive) |  |
| Cc1cccc(N2C(=O)c3ccc(C(=O)Nc4cccc(C(=O)O)c4)cc3C2=O)c1 | -29.4% (inactive) |  |
| COc1ccc(NC(=O)C2CCC(CNc3c(N4CCCCC4)c(=O)c3=O)CC2)c(OC)c1 (centres undefined) | -15.1% (inactive) |  |
| Cc1c(NC(=O)/C=C/C(=O)O)cccc1[N+](=O)[O-] | 5.13% (inactive) |  |
| O=C(C1CCCO1)N1CCC(c2nc3ccccc3[nH]2)CC1 (centres undefined) | -4.09% (inactive) |  |
| O=C(Nc1ccc2nc(SCC(=O)N3CCCc4ccccc43)sc2c1)c1ccc(F)cc1 |  | 2.91 µM (active) |
| O=C(CN1CCN(Cc2ccc(F)cc2Cl)C1=O)NCc1cccs1 | -14.6% (inactive) |  |
| Cn1c(=O)c2c(-c3ccccc3Br)n(Cc3ccccc3)cc2n(C)c1=O |  | 18.4 µM (active) |
| Cc1ccc2c(c1)-c1c(cnn1CC(=O)Nc1ccccc1C#N)CO2 | -29.7% (inactive) |  |
| COc1ccc(NC(=O)CN(C)C(=O)/C=C/c2cn(Cc3ccccc3)nc2-c2cccnc2)cc1 | -21.8% (inactive) |  |
| O=C(CN(Cc1ccccc1)C(=O)c1ccc2c(c1)OCCO2)NCc1ccc2c(c1)OCO2 | -23.2% (inactive) |  |

| Structure (SMILES) | activity change, negative = growth inhibition | Potency |
| --- | --- | --- |
| COC1C[C@@H](O[C@@H]2C(C)C(=O)OC(C)C(C)C(O)C(C)C(=O)[C@@]3(CO3)CC(C)C(OC3OC(C)CC(N(C)C)C3O)C2C)OC(C)[C@@H]1O (some centres undefined) | -0.826% (inactive) |  |
| COc1cc(/C=C/C(=O)OCC(=O)NCCCc2ccccc2)ccc1O | -15.4% (inactive) |  |
| Cc1nn(CC(=O)Nc2ccc3c(c2)OCO3)c(C)c1[N+](=O)[O-] | -10.4% (inactive) |  |
| CCOc1c(Br)cc(/C=C2\C(=O)N(CCC#N)N=C2C)cc1OC |  | 29.1 µM (active) |
| Cn1c(SCC(=O)C(C)(C)C)nnc1-c1ccccn1 | 27.4% (inactive) |  |
| O=C(CNC(=O)Cc1ccccc1)NCC(=O)OCC(=O)c1ccccc1Cl | -18.5% (inactive) |  |
| O=C(Nc1ccc(CN2CCOCC2)cc1)c1cc(Cl)ccc1Cl | -0.347% (inactive) |  |
| Cc1cc(C)nc(SCC(=O)c2ccc(Cl)cc2)n1 | -20.5% (inactive) |  |
| Clc1cccc(Cl)c1Cn1nnc(-c2cccs2)n1 | -4.91% (inactive) |  |
| CCOc1ccc(N/C(N)=N/c2nc(C)c(C)c(=O)[nH]2)cc1 | -1.43% (inactive) |  |
| CC(=O)Nc1ccc(Nc2c3ccccc3nc3ccccc23)cc1 |  | 0.0082 µM (active) |
| CC(C)N(C(=O)CSc1nnc(NC2CC2)s1)c1ccccc1 | 11.9% (inactive) |  |
| O=C(Cc1cccs1)Nc1nnc(SCc2ccc(F)cc2)s1 | -8.66% (inactive) |  |
| Nc1scc(-c2ccncc2)c1Cl | -16.4% (inactive) |  |
| CCNc1nc(-c2cc3ccccc3o2)cs1 | -28.7% (inactive) |  |
| CCN(CC(=O)Nc1ccccc1C(F)(F)F)C(=O)C1CCN(C(=O)Nc2ccccc2)CC1 | 26.8% (inactive) |  |
| CC(=O)Oc1c2c(c3c(c1CC=C(C)C)O[C@@]14C(=CC5CC1C(C)(C)OC4(C/C=C(\C)C(=O)O)C5=O)C3=O)OC(C)(CCC=C(C)C)C=C2 (some centres undefined) |  | 1.3 µM (active) |
| O=C1CCCC(O)=C1C=NCCc1ccccc1 | -2.41% (inactive) |  |
| Cc1ccccc1CN1CCC(CNC(=O)c2cc3ccc4cccnc4c3[nH]2)CC1 |  | 23.1 µM (active) |
| COc1ccccc1C1=CC(=O)CCC1 | -12% (inactive) |  |
| Cc1ccc(C(=O)NC2CCN(C(=O)Nc3ccccc3Cl)CC2)cc1 | -16.2% (inactive) |  |
| CCOC(=O)c1ccc(NC(=S)N2CCCC2)cc1 | 0.979% (inactive) |  |

| Structure (SMILES) | activity change, negative = growth inhibition | Potency |
| --- | --- | --- |
| Cc1cc(NC(=O)CS(=O)(=O)c2cn(C)c3ccccc23)no1 | -17.2% (inactive) |  |
| O=C(Nc1cccc(Cl)c1)OCc1ccccn1 | 3.36% (inactive) |  |
| Cc1cccc(N2CCN(C(=O)CCn3c(=O)c4cccn4c4cccnc43)CC2C)c1 (centres undefined) |  | 3.66 µM (active) |
| Oc1cccc(/C=N/Nc2ccc(Cl)nn2)c1O |  | 0.13 µM (active) |
| O=C(c1ccc[nH]c1=S)N1CCN(S(=O)(=O)c2ccc(Br)cc2Cl)CC1 | -9.07% (inactive) |  |
| CS(=O)(=O)N1CCC2(CC1)CN(Cc1ccccc1)C2 | 3.71% (inactive) |  |
| CC1CC(C)CN(CCCNC(=O)Cn2ncc3c([nH]c4ccccc43)c2=O)C1 (centres undefined) | -5.59% (inactive) |  |
| CCOC(=O)CSc1nnc(CNc2nc(-c3ccccc3)cs2)n1C | -0.54% (inactive) |  |
| Oc1ccc2c(c1)OCC1c3cc4c(cc3OC21)OCO4 (centres undefined) | 1.62% (inactive) |  |
| CCOC(=O)C(=O)C1C(=O)Nc2ccccc21 (centres undefined) | 5.01% (inactive) |  |
| COc1ccc(NC(=O)CNc2cc(S(=O)(=O)N3CCOCC3)ccc2N2CCOCC2)c(OC)c1 | 2.99% (inactive) |  |
| CCc1ccc(NC(=O)CCNS(=O)(=O)c2cccs2)cc1 | -2.67% (inactive) |  |
| Cc1noc(C)c1CSCC(=O)Nc1ccc(Br)cc1Cl |  | 10.3 µM (active) |
| CC(=O)c1cc2c(cc1N)OCO2 | -20.4% (inactive) |  |
| COCCNc1nc(NCc2ccc(NC(C)=O)cc2)c2sccc2n1 | -5.82% (inactive) |  |
| CSCCC(NS(=O)(=O)c1ccc(C)cc1)C(=O)N1CCCC1 (centres undefined) | -3.98% (inactive) |  |
| Cc1ccc(C2=C/C(=C\c3cccnc3)C(=O)O2)cc1 | 1.52% (inactive) |  |
| Cc1ccc(Cn2nnc3c(=O)n(CC(=O)N4CCCCC4)cnc32)cc1 | -21.5% (inactive) |  |
| COc1ccccc1CN1CCNC(=O)C1CC(=O)N(C)CC1CCOCC1 (centres undefined) | 17.6% (inactive) |  |
| COc1ccccc1CCNS(=O)(=O)c1cc2c3c(c1)C(C)C(=O)N3CCC2 (centres undefined) |  | 2.91 µM (active) |
| COc1ccc(O)c(C=Nc2cc(C)on2)c1 | 0.215% (inactive) |  |
| C[C@H](CO)N1C[C@H](C)[C@@H](CN(C)C(=O)C2CCCCC2)OCc2cnnn2CCCC1=O | -21.8% (inactive) |  |

| Structure (SMILES) | activity change, negative = growth inhibition | Potency |
| --- | --- | --- |
| O=C(Nc1c(Cl)cccc1Cl)C1CCC1 | 3.42% (inactive) |  |
| CCOC(=O)N1CCC(NC(=O)c2ccc3nc(N4CCOCC4)sc3c2)CC1 | -11% (inactive) |  |
| CC(NC(=O)c1ccc(Cl)cc1)C(=O)N1CCCCC1 (centres undefined) | -9.8% (inactive) |  |
| NC(=O)COC(=O)c1sc2cc(F)ccc2c1Cl | 14.2% (inactive) |  |
| COc1ccc(-c2nnco2)cc1OC | -8.54% (inactive) |  |
| Cc1cc(C)cc(N(C(C)C(=O)Nc2c(C)n(C)n(-c3ccccc3)c2=O)S(C)(=O)=O)c1 (centres undefined) | 0.735% (inactive) |  |
| COC(=O)c1ccc(NC(=O)CSc2nnc(CNc3ccc(OC)cc3)n2C)cc1 | -4.03% (inactive) |  |
| O=c1cc(CO)oc(CN2CCC(Cc3ccccc3)CC2)c1O | -7.09% (inactive) |  |
| CC(=O)c1ccccc1NC(=O)C1CC(=O)N(c2ccc3c(c2)OCCO3)C1 (centres undefined) | -13.3% (inactive) |  |
| Cn1c(=O)oc2cc(S(=O)(=O)NCCC(=O)NCc3ccccc3Cl)ccc21 | 4.72% (inactive) |  |
| O=S(=O)(NCc1cccnc1)c1ccc(Br)s1 | -14.7% (inactive) |  |
| O=C(c1ccc(O)cc1)c1ccc(C(=O)O)c(C(=O)O)c1 | 5.6% (inactive) |  |
| CCCC1=Nc2cc(C(=O)NCc3ccco3)ccc2Sc2ccccc21 |  | 3.66 µM (active) |
| Cc1nc2ccccc2n1CC(O)c1ccccc1 (centres undefined) | -19.5% (inactive) |  |
| CS(=O)(=O)N1CCC2(CC1)CN(c1ccncc1)C2 | 2.07% (inactive) |  |
| COc1cc(NS(=O)(=O)c2ccc(N=Cc3c(C)[nH]n(-c4ccccc4)c3=O)cc2)nc(OC)n1 | -22.1% (inactive) |  |
| CC1(C)CC(=O)NC=C(c2ccccc2)C1 | -2.86% (inactive) |  |
| CCCCN1C(=O)/C(=C/C=C2/C=Cc3ccccc3N2CC)SC1=S |  | 8.2 µM (active) |
| CCCSc1nc2sc3c(c2c(=O)n1-c1ccc(OC)cc1)CCN(C)C3 |  | 14.6 µM (active) |
| Cc1cccc(-c2nc(Nc3ccc(O)cc3)c3ccccc3n2)c1 |  | 20.6 µM (active) |
| O=C(O)c1ccc2c(=O)n3c(nc2c1)/C(=C/c1ccc(Cl)c([N+](=O)[O-])c1)CC3 | -11% (inactive) |  |
